The source of these data is ChEMBL document CHEMBL1961873, “Compounds: GSK PKIS; Assays: Nanosyn kinase panel” (2012).

The target in experiment [1] is Tyrosine-protein kinase SYK (Homo sapiens) (UniProt P43405). The conditions noted are these: at 1 µM.
The target of experiment [2] is T1, Tyrosine-protein kinase Tec (Homo sapiens) (UniProt P42680).
T1 sequence (whole entry): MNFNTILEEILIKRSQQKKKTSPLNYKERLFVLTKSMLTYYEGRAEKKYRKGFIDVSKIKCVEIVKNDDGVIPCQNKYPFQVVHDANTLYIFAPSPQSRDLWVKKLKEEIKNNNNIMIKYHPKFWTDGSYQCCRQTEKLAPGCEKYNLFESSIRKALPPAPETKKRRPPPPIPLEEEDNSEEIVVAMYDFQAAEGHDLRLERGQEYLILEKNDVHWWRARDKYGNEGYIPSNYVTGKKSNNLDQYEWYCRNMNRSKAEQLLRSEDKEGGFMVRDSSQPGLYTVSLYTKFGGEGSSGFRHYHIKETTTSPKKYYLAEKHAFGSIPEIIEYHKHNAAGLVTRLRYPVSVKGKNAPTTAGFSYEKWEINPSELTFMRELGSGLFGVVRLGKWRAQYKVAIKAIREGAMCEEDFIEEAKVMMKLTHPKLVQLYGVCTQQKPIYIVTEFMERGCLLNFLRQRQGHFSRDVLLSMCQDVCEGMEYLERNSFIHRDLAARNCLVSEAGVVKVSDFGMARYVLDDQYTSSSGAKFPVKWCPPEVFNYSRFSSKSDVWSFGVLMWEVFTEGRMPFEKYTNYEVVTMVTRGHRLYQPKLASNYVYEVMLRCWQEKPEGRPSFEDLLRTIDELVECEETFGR
Particulars: at 0.1 µM.

Experiment [3] concerns the target T1, Tyrosine-protein kinase Tec (Homo sapiens). The conditions noted are these: at 1 µM.
Experiment [4] concerns the target Angiopoietin-1 receptor (Homo sapiens) (UniProt Q02763). Particulars: at 0.1 µM.
The target is the same in experiment [5]. The conditions noted are these: at 1 µM.
Experiment [6] has as its target T2, Non-receptor tyrosine-protein kinase TNK1 (Homo sapiens) (UniProt Q13470).
T2 sequence (whole entry): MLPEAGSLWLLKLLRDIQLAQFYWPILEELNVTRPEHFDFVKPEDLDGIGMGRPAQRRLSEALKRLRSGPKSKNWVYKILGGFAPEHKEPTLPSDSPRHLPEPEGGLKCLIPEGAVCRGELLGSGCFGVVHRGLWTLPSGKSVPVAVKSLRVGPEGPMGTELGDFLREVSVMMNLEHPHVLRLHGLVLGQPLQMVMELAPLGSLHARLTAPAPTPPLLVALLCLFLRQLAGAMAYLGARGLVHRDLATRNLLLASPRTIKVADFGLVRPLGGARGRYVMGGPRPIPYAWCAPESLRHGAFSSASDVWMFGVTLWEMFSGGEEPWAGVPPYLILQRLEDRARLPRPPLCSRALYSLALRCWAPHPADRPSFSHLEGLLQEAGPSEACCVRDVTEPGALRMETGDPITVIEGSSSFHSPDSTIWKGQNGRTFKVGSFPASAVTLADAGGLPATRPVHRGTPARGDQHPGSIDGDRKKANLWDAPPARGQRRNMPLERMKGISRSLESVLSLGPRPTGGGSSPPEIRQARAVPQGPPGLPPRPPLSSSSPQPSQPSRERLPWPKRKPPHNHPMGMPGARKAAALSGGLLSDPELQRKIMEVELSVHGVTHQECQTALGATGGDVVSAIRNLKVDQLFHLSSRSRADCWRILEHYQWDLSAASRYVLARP
Particulars: at 0.1 µM.

Experiment [7] addresses T2, Non-receptor tyrosine-protein kinase TNK1 (Homo sapiens). The conditions noted are these: at 1 µM.
Experiment [8] addresses Activated CDC42 kinase 1 (Homo sapiens) (UniProt Q07912). The conditions noted are these: at 0.1 µM.
Experiment [9] has the same target. The conditions noted are these: at 1 µM.
The target in experiment [10] is High affinity nerve growth factor receptor (Homo sapiens) (UniProt P04629). Particulars: at 0.1 µM.
For experiment [11] the target is unchanged. Particulars: at 1 µM.
In experiment [12] the target is BDNF/NT-3 growth factors receptor (Homo sapiens) (UniProt Q16620). Particulars: at 0.1 µM.
Experiment [13] shares this target. Particulars: at 1 µM.
For experiment [14], the target named is NT-3 growth factor receptor (Homo sapiens) (UniProt Q16288). The conditions noted are these: at 0.1 µM.
Experiment [15] shares this target. The conditions noted are these: at 1 µM.
In experiment [16] the target is T3, Tyrosine-protein kinase TXK (Homo sapiens) (UniProt P42681).
T3 sequence (whole entry): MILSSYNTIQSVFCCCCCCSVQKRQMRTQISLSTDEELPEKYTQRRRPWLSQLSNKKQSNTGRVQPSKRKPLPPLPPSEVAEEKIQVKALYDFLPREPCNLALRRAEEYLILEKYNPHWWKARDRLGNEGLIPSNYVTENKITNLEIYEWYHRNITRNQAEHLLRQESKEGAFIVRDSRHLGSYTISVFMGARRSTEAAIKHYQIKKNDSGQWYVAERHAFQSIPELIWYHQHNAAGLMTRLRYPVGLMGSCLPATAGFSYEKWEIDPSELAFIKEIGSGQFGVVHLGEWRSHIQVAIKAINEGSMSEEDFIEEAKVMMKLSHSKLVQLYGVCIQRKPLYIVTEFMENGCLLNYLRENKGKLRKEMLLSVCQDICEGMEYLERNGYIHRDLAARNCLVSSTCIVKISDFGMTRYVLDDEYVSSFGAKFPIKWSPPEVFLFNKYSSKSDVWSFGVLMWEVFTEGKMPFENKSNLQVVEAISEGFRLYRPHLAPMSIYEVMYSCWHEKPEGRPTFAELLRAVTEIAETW
The conditions noted are these: at 0.1 µM.

In experiment [17] the target is T3, Tyrosine-protein kinase TXK (Homo sapiens). The conditions noted are these: at 1 µM.
For experiment [18], the target named is Non-receptor tyrosine-protein kinase TYK2 (Homo sapiens) (UniProt P29597). Particulars: at 0.1 µM.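 Note: each value is a mean of the inhibition readings.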
Experiment [19] deals with T4, Dual specificity protein kinase TTK (Homo sapiens) (UniProt P33981).
T4 sequence (whole entry): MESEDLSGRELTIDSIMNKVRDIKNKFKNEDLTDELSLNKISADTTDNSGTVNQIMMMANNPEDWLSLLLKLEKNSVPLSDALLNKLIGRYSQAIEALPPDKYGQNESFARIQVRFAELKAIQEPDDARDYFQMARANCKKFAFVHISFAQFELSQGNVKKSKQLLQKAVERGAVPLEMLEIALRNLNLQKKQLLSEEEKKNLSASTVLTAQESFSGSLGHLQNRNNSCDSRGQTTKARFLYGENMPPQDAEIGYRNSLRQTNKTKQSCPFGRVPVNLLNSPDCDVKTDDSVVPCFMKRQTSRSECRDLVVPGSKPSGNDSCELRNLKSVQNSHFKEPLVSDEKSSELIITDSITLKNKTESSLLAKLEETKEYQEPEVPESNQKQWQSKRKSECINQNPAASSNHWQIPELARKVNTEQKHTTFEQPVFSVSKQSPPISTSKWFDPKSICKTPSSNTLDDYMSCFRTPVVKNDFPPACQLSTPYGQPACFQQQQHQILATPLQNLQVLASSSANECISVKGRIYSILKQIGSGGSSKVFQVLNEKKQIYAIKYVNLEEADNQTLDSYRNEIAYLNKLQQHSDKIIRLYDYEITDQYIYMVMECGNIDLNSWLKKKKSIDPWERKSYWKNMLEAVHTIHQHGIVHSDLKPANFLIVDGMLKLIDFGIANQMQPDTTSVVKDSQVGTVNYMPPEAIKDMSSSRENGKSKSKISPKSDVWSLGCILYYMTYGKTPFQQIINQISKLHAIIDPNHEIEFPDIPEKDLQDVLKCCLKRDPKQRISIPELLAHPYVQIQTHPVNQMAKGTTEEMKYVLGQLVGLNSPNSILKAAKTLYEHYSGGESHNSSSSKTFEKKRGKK
Particulars: at 1 µM.

The target in experiment [20] is T5, Aurora kinase A (Homo sapiens) (UniProt O14965).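 Note: each reported value is a mean percent inhibition of Aurora-A.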
T5 sequence (whole entry): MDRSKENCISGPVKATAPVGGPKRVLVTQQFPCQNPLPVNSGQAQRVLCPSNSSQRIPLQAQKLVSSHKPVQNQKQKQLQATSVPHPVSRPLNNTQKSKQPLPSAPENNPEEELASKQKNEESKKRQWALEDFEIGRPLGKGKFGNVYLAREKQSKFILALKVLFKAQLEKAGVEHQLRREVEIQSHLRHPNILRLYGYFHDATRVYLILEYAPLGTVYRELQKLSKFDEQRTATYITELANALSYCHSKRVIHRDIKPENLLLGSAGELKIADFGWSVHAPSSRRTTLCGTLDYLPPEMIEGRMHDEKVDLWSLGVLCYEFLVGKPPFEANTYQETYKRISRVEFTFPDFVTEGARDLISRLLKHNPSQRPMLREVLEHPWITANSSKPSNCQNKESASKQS
Particulars: at 0.1 µM.

Chain of Angiopoietin-1 receptor (Homo sapiens) (Q02763 whole entry): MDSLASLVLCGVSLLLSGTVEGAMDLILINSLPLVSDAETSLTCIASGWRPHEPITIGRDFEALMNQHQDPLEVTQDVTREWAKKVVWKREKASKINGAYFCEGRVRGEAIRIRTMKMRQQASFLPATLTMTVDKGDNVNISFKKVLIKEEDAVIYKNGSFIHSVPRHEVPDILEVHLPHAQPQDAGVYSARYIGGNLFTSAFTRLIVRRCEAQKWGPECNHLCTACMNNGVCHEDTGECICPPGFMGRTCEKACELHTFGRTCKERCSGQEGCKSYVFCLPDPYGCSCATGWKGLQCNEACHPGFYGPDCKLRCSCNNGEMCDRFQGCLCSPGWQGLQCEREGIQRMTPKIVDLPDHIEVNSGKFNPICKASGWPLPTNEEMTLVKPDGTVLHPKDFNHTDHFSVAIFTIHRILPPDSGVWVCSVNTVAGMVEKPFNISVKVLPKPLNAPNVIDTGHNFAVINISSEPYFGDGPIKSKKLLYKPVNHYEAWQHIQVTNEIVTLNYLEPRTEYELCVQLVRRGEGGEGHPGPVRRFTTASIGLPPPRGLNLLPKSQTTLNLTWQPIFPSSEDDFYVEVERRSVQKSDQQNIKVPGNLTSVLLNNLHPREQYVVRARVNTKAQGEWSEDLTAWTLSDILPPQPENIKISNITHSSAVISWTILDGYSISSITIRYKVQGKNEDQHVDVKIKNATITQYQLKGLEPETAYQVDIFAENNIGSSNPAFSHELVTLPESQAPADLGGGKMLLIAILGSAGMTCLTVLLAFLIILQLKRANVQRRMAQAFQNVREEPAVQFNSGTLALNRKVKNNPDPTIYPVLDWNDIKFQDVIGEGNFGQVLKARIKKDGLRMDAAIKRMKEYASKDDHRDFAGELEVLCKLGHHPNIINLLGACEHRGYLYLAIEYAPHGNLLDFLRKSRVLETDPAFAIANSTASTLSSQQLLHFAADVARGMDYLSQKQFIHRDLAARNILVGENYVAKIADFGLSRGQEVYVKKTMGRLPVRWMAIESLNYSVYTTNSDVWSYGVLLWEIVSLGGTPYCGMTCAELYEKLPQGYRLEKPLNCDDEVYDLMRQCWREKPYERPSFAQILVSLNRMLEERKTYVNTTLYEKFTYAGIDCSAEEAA
Chain of BDNF/NT-3 growth factors receptor (Homo sapiens) (Q16620 32-822 limits assumed): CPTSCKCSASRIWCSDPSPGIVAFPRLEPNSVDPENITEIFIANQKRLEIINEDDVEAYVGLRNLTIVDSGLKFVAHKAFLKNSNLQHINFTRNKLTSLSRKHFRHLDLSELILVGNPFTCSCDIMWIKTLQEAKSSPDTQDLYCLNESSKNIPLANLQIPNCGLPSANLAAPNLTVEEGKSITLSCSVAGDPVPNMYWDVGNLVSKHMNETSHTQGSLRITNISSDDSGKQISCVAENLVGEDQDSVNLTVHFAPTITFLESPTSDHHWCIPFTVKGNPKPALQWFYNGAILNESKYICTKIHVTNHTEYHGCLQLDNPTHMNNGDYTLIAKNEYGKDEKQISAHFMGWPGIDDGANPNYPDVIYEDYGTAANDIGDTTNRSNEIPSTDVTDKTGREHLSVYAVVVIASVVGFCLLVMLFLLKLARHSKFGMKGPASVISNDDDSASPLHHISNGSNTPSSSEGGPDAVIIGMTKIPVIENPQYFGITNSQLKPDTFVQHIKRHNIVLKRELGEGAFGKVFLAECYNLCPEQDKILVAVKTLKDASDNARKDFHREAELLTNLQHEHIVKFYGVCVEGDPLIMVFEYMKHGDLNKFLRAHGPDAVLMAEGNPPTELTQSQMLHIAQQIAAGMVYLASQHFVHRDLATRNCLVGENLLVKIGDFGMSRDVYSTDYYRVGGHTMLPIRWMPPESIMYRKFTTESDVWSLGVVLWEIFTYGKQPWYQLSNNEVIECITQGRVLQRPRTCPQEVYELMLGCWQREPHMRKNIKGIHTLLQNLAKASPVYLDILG
Chain of Activated CDC42 kinase 1 (Homo sapiens) (Q07912 whole entry, looked up): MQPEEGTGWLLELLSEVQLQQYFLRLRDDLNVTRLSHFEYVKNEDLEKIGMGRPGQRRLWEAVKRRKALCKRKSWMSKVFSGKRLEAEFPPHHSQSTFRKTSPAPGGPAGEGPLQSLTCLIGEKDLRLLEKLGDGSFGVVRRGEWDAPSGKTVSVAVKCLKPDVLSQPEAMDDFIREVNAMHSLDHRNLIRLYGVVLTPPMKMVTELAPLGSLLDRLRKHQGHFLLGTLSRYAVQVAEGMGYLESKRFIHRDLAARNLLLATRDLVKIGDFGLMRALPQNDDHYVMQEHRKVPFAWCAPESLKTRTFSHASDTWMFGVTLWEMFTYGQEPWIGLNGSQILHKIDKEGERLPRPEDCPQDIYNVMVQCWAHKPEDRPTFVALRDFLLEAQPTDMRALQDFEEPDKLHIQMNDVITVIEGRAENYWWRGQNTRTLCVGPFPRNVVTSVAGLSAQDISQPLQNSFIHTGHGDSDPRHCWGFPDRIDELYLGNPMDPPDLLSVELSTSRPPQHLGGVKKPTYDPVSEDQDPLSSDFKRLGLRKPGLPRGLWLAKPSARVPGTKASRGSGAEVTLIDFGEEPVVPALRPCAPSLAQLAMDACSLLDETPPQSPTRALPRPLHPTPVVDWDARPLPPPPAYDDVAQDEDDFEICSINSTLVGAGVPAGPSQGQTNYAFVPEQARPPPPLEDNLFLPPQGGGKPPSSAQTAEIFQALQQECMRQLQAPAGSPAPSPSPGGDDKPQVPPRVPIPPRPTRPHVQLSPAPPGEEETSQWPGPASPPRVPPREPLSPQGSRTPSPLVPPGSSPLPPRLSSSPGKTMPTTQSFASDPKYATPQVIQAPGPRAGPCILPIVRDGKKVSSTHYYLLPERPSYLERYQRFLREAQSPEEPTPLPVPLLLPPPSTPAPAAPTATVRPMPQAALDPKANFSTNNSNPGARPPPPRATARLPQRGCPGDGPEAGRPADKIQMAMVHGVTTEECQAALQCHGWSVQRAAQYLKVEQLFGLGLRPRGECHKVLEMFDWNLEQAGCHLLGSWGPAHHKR
Chain of Non-receptor tyrosine-protein kinase TYK2 (Homo sapiens) (P29597 whole entry): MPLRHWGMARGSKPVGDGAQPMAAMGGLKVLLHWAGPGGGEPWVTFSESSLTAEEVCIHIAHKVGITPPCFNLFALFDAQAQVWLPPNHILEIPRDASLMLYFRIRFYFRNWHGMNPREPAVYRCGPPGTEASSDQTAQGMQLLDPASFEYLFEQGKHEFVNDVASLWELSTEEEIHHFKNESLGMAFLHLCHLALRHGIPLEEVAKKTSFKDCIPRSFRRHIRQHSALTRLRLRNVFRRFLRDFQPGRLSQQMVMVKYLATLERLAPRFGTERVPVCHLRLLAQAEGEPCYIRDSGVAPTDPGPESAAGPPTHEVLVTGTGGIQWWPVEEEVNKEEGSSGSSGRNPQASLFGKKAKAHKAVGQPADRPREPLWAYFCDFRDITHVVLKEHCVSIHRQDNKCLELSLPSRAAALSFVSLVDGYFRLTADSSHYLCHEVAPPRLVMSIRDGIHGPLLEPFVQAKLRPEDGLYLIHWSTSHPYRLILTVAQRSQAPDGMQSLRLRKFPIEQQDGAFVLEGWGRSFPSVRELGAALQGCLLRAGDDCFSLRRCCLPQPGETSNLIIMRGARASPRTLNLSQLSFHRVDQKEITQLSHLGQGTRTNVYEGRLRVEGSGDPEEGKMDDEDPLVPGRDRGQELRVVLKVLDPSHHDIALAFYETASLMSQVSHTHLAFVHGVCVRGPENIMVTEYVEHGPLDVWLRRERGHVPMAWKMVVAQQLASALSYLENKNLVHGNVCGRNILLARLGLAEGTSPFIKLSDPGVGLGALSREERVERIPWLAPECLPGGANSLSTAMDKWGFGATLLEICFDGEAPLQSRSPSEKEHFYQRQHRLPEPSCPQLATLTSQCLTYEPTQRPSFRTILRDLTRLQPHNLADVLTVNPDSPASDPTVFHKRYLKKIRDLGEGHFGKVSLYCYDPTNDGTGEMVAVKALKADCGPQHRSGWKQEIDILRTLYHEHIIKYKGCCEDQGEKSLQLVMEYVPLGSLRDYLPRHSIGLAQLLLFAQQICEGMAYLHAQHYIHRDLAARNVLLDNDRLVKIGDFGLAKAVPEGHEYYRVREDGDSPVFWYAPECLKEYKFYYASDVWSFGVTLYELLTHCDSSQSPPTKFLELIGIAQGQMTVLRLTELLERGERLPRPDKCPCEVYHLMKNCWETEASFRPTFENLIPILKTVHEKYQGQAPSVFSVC
Chain of NT-3 growth factor receptor (Homo sapiens) (Q16288 32-839 limits assumed): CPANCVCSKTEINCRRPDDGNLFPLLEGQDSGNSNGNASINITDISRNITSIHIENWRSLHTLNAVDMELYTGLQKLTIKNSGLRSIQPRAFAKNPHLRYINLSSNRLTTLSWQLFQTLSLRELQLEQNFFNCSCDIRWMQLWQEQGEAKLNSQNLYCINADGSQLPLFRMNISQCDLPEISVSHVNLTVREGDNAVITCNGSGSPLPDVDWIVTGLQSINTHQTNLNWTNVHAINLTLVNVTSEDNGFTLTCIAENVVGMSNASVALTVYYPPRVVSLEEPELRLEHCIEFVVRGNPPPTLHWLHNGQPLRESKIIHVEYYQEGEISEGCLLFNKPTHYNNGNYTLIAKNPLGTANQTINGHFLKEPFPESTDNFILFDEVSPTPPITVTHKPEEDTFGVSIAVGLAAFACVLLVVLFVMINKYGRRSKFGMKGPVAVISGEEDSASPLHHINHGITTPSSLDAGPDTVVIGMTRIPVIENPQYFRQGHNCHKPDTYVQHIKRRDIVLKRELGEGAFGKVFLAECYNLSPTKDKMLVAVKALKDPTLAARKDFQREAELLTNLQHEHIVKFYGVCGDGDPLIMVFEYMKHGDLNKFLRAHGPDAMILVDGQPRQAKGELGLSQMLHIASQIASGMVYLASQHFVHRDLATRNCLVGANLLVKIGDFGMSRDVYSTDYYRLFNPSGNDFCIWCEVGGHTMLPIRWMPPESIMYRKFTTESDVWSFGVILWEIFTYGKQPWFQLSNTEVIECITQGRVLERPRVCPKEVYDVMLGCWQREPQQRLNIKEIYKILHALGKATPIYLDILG

As for `COc1cc(N2CCN(C(C)C)CC2)ccc1Nc1nc(Nc2ccc(F)cc2C(=O)NC[C@@H](O)CO)c2cc[nH]c2n1`, the inhibition in experiment [1] is -2.57%; in experiment [2], 1.33%; in experiment [3] it was 1.93%; in experiment [4] it was 2.59%; in experiment [5] it was 6.08%; in experiment [6], 14.7%. Also, the inhibition in [7] came out at 60.5%; in experiment [8] it was 3.26%; in experiment [9], 9.35%; in [10] it was 3.81%; in [11], 1.99%; in experiment [12] it was 3.32%. For the same compound, the inhibition is 5.92% in [13]; 3.35% in experiment [14]; 4.57% in experiment [15]; -1.48% in experiment [16]; -0.56% in [17]; -4.74% in [18]. Besides, the inhibition is 82% in [19] and -1.18% in experiment [20].
For `CN(C)CCCNc1nccc(-c2c(-c3ccc(F)cc3)nn3cc(C(F)(F)F)ccc23)n1`, the inhibition in [1] was -0.03%; in experiment [2], -0.2%; in [3], 1.41%; in experiment [4], 5.61%; in experiment [5] it was 9.58%; in experiment [6] it was 1.15%. For the same compound, the inhibition in experiment [7] amounted to 0.39%; in experiment [8], 0.85%; in [9], 1.33%; in experiment [10], 4.23%; in experiment [11] it was 2.77%; in experiment [12], 4.65%. Besides, the inhibition in [13] was 0.51%; in experiment [14] it was 2.89%; in [15], 2.21%; in [16] it was -0.89%; in [17] it was 0.21%; in experiment [18], -7.47%. The inhibition in [19] was 8.76%; in experiment [20], -2.9%.
With `NS(=O)(=O)c1ccc(N/N=C2\C(=O)Nc3ccc(C(=O)NCCCn4ccnc4)cc32)cc1`, the inhibition in experiment [1] is -1.66%; in [2], 3.92%; in experiment [3] it was 10.5%; in [4], 2.3%; in [5], 5.99%; in experiment [6] it was 6.1%. Further, the inhibition was 16.5% in [7]; 0.41% in experiment [8]; 3.98% in experiment [9]; 2.34% in experiment [10]; 12% in experiment [11]; 9.05% in experiment [12]. The inhibition in [13] is 43.2%; in [14], 9.74%; in experiment [15], 44.2%; in [16] it was 3.46%; in [17], 4.42%; in experiment [18], -2.26%. Also, the inhibition in [19] came to 71.3%; in [20], 5.44%.
